14 sequences from article PMC3795721, “Screening for Protein-DNA Interactions by Automatable DNA-Protein Interaction ELISA” can be followed below.

The experiment deals with AT4G31550 (Arabidopsis thaliana, UniProt Q9SV15 228-325). Nature of the experiment: DPI-ELISA; DPI-ELISA, streptavidin 384-well plate, 1-2 pmol biotinylated dsDNA per well, crude native E. coli extract, anti-His detection; buffer as in Brand et al. [46],; high values mean tight binding. The conditions noted are these: tags: C-terminal His (pET-DEST42); label: 5' biotin on forward strand; dsDNA, one strand shown. Background: In an ELISA, binding on a coated surface is turned into a signal by an enzyme label.
AT4G31550, sequence (Q9SV15 228-325): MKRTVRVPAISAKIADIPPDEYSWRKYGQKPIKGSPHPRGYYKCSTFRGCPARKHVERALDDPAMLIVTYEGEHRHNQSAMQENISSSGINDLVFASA
The sequence AAAAAACACTGCACTATTGGGAGTTCAAAA came in with a binding signal of 0.615 ± 0.177 absorbance.
Turning to AAAAAATTCTTTTTTCTTCAAGGTCTAAAA, the binding signal is 0.565 ± 0.0212 absorbance.
The sequence AAAAAATTACTTCTCCCTTCCTTTGCAAAA had a binding signal of 0.605 ± 0.163 absorbance.
In turn, AAAAAATCAAAACAACGATGCCGTTAAAAA returned a binding signal of 0.73 ± 0.0849 absorbance.
As for AAAAAATTTCTATTTCATCTTTGCCCAAAA, the figure is 0.72 ± 0.156 absorbance; as for AAAAAAATGCGCCCTTTCTGACATAAAAAA, 0.615 ± 0.106 absorbance; as for AAAAAACACTCACACCTATACGGCTCAAAA, 0.665 ± 0.233 absorbance.
Sequence AAAAAAAGTAGTTACTGCGAAAGTCTAAAA yielded a binding signal of 0.675 ± 0.0778 absorbance.
Next, AAAAAATCCATGTTTAAGCTGGTCTCAAAA: 0.695 ± 0.148 absorbance.
Next, AAAAAACTGGCGACTGCCAGTGGTAGAAAA: 0.385 ± 0.0354 absorbance; AAAAAAGGTAATGCCGGTCCCAGTATAAAA: 0.525 ± 0.0778 absorbance; AAAAAACATGTCGCACCTGTACTAACAAAA: 0.66 ± 0.127 absorbance.
Sequence AAAAAAAAGAGCCTGGGGGTTCGCATAAAA yielded a binding signal of 0.655 ± 0.0636 absorbance.
As for AAAAAAGATCTAGGCCTTGGGACTCAAAAA, the figure is 0.415 ± 0.0636 absorbance.
